Compound activity (PubChem BioAssay)
Pf growth 48h = Primary qHTS for delayed death inhibitors of the malarial parasite plastid, 48 hour incubation | P. falciparum luciferase growth in erythrocytes, 48 h | Potency, µM (doses to about 28.7 µM), for inactives: top-dose activity change, negative = inhibition, actives largely listed as inhibitors | 310,000 tested, 5.9% active; note: potency is the fitted concentration of half-maximal effect; % is set by controls: 0 for no effect and ±100 for the full control effect
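Parasite viability was followed by luminescence of a genomically integrated firefly luciferase. Cultures held 0.1% parasitemia at 2% hematocrit (final), incubated under 5% CO2 at 37 C.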
HCV inh = qHTS Assay for Inhibitors of Hepatitis C Virus (HCV). Potency, µM (series often up to 41.8 µM), for inactives: at the top dose activity change, negative = inhibition, usual class: inhibitors. 340,000 tested, 3.4% active. AID 651820, 2012. Huh7.5.1 HCVcc-Cre infection, luciferase reporter, 44 h; note: potency is the fitted concentration of half-maximal effect; % is set by controls: 0 for no effect and ±100 for the full control effect
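After 44 h co-culture of compound, cells and HCVcc-Cre (~0.5 moi), substrate is added for 15 min at room temperature and luciferase measured over 15 sec. Cells were seeded at 1,000/well and pre-cultured 4 h.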
Pf growth 96h = Primary qHTS for delayed death inhibitors of the malarial parasite plastid, 96 hour incubation; P. falciparum luciferase reporter growth, 96 h; Potency, µM (titrated, usually from 28.7 µM), for inactives: top-dose activity change, negative = inhibition, most hits filed as inhibitors; 320,000 tested, 6.9% active; note: potency is the fitted concentration of half-maximal effect; % is set by controls: 0 for no effect and ±100 for the full control effect
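Two-generation exposure (96 h) targets delayed-death phenotype. Reporter parasites carrying integrated firefly luciferase, in red cells at 2% hematocrit and 0.05% parasitemia final, kept at 37 C, 5% CO2; luminescence loss indicates inhibition.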
Shiga inhibitor = A qHTS for Small Molecule Inhibitors of Shiga Toxin. AID 2315, 2010. inhibition, % at 38.7 µM. Vero cells, Shiga toxin protein synthesis inhibition reporter. 290,000 tested, 9.2% active; in the data active = inhibition mostly above about 28%, no sharp cut-off; inactive = mostly below about 43%; note: 0% is about no effect
Cycloheximide cs = Cycloheximide Counterscreen for Small Molecule Inhibitors of Shiga Toxin | 300,000 tested, 12% active | max response, % | cell reporter, cycloheximide protein synthesis inhibition counterscreen; in the data active = max response mostly above about 13%, no sharp cut-off; inactive = mostly below about 14%; note: read at 38.3 µM for the half of the compounds with a filed dose; 0% is about no effect
AMA1-RON2 inh = qHTS for Inhibitors of AMA1-RON; Towards Development of Antimalarial Drug Lead: Primary Screen | Plasmodium falciparum AMA1 (3D7) - RON2 peptide interaction | AlphaScreen AMA1-biotinylated RON2 peptide binding | Potency, µM (series often up to 58.2 µM), for the others: at the highest dose activity change, negative = inhibition, actives largely listed as inhibitors | 360,000 tested, 0.2% active | AID 720542, 2013;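 note: potency is the fitted concentration of half-maximal effect; 0% = vehicle wells and -100% = peptide control; nearly all actives have a fitted effect of over 45% in size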
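AMA1 (3D7) with his tag at 25 nM final met compounds first, then biotinylated RON2 peptide at 25 nM; detection used donor plus acceptor beads, 10 µg/mL apiece, read by AlphaScreen after 30 min at room temperature.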
* hit, by the source's call; u = inconclusive; x = no result given; ! = not confirmed by another sample; [ ] = dose if it differs, or a comment. Compounds with a hit are over-represented: about 21% of the library has one in this group of screens. Unless noted, calls come from the whole dose curve; as a rule, active = well fitted curve in the direction sought with a large enough effect; inconclusive = small, poorly fitted or top-dose-only effect, or another doubt; inactive = no such curve, though single readings can be large; an effect the other way counts as inactive or inconclusive.

SMILES | Pf growth 48h | HCV inh | Pf growth 96h | Shiga inhibitor | Cycloheximide cs | AMA1-RON2 inh
Cc1noc(C)c1COc1ccc(C(=O)OCC(=O)N2c3ccccc3NC(=O)C2(C)C)cc1 | x | -30% | u | 7 | -5 | -5%
CSc1nccc(NC(=O)c2cccc(Br)c2)n1 | -16% | 10µM* | 40% | 35 | 23* | 11%
CCCCCCCCCCCCCCCCn1cc[n+](C)c1 | 3.3µM* | 5.6µM* | 2.1µM*! | -19 | -2 | 2%
CCCCNC(=O)CNC(=O)c1nn(-c2ccc(OC)c(Cl)c2)c(=O)c2ccccc12 | x | -11% | 30% | 13 | -2 | 9%
CSCCC(C(=O)Nc1c(C)cccc1C)n1c(COc2ccc(C)cc2)nc2ccccc21 (configuration not stated) | x | x | x | x | x | -25%
CCOc1ccc(NC(=O)c2ccc3c(c2)C(=O)N(Cc2ccncc2)C3=O)cc1 | -3% | 5% | 22% | x | x | -11%
NNC(=O)COc1ccc(F)cc1 | 0% | 37% | -15% | -8 | -2 | 57%
COc1ccc(N2C(=O)c3ccccc3NC23C(=O)N(C)c2ccccc23)cc1 (configuration not stated) | 5% | 0% | x | 5 | 1 | -8%
Cc1ccc2nc(N3CCN(C)CC3)[nH]c2c1 | 99% | 13% | u | 67* | 48* | 1%
COc1ccc2c(c1OC)C(=O)OC2N1C(=O)CC[C@H]1C(=O)NCC1CCCO1 (some centres not stated) | 1% | 0.56µM* | 26% | 3 | 2 | 8%
O=C(N/N=C/c1sc(N2CCOCC2)nc1-c1ccccc1)c1ccccc1Cl | 10µM* | 8.9µM* | u | 11 | 2 | -9%
COc1ccc(-c2nn(-c3ccccc3)cc2/C=N/Nc2ccc(Cl)c(C(=O)O)c2)cc1OC | u | -15% | -1% | 72* | 19* | 9%
Nc1nnc(-c2ccccc2[N+](=O)[O-])o1 | -3% | 25% | -22% | -9 | -2 | 0%
Cc1onc(NC(=O)c2ccc(Cl)cc2Cl)c1Br | 150% | -8% | 132% | 72* | 42* | 2%
CN(C)CCn1c(=O)n(Cc2ccco2)c(=O)c2c3c(sc21)CCCCC3 | u | u | 7.4µM* | -9 | -4 | 0%
CCOc1ccc(NC(=O)c2ccc(OCC3CCCO3)cc2)cc1S(=O)(=O)N(CC)CC (configuration not stated) | 10µM* | u | 10µM* | x | x | -9%[11.6 µM]
COCC(=O)Nc1ccc(N2CCCC2)c(S(=O)(=O)Nc2ccccc2OC)c1 | 2.6µM* | 3% | 5.2µM* | x | x | -7%
N#Cc1nc(N2CCCC2)nc(N2CCCC2)n1 | -3% | 7.1µM* | -5% | -9 | -4 | 7%
Clc1ccc2ccc3cccnc3c2n1 | u | u | u | 51 | 5 | 39%
O=C(CSC1CCCCC1)Nc1ccccc1Br | 22% | 17% | 22% | 90* | 13* | 8%
C=CCSc1ncc(C(=O)OCC)c(N)n1 | 136% | 17% | 57% | 51* | 41* | -14%
Cc1ccn2cc(-c3ccc(Br)cc3)nc2c1 | -39% | u | -27% | 22* | 38* | -2%
CCc1ccc(NC(=O)Cn2c(SC)nc3ccccc32)cc1 | -26% | -22% | x | -4 | -4 | -4%
COc1ccc(C(O)c2ncc(-c3cccc4ccccc34)[nH]2)cc1F (configuration not stated) | x | x | x | x | x | -2%
CC(C)(C)C(=O)[C@@H]1[C@@H]2C(=O)N(C3CCCCC3)C(=O)[C@@H]2[C@H]2c3ccccc3C=CN12 | x | -5% | 15µM* | 23 | 2 | 24%
